SMILES strings stand for the structures. Records with an inconclusive call do not appear. The source made the active and inactive calls. The calls were made as follows, unless noted: active = hit-call score of the fitted dose curve at least 0.9, where 1 is the maximum; inconclusive = response in the unintended direction; inactive = score below 0.9.

Assay [1] can be described thus: ACEA_ER_AUC_viability: ACEA Biosciences xCELLigence Real-Time Cell Analysis on Estrogen Receptor Agonism for Viability (AID 2283782).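 Also: hit means loss of impedance signal meaning reduced cell growth or viability.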 Put shortly:
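Viability endpoint: reduced impedance area under the curve relative to DMSO, recorded by real-time electrode sensing over ~80 h of continuous exposure. Duplicate plates of T47D in hormone-depleted medium; eight concentrations, 1:4 dilutions, 100 uM maximum.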

In assay [2] the target is Steroid hormone receptor ERR1 (Homo sapiens) (UniProt P11474). Nature of the assay: ATG_ERRa_TRANS: Attagene TRANS-FACTORIAL HepG2 Assay for human Estrogen-Related Receptor alpha (ERRa) (AID 2282971). As to conditions: HepG2 Attagene TRANS reporter, ERRa transactivation. In a few lines:
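Reporter transcripts from ERRa-Gal4 chimera activity measured in transiently transfected human HepG2 cells 24 hours after dosing, using RT-PCR with 6-FAM primer extension, HpaI digestion and capillary electrophoresis; DMSO is baseline.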

In assay [3] the target is Estrogen-related receptor gamma (Homo sapiens) (UniProt P62508). Nature of the assay: ATG_ERRg_TRANS: Attagene TRANS-FACTORIAL HepG2 Assay for human Estrogen-Related Receptor gamma (ERRg) (AID 2282977).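 Also: hits increase reporter signal over DMSO so potencies reflect activators.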 To be noted: HepG2 Attagene TRANS reporter, ERRg transactivation. In a few lines:
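Readout: fluorescent reporter-mRNA fragments resolved by capillary electrophoresis after RT-PCR and HpaI cut. Cells: transiently transfected HepG2 carrying GAL4-UAS reporters driven by exogenous NR-Gal4 chimeras, dosed 24 h. Activity fitted upward relative to DMSO baseline.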

Assay [4] in a line: BSK_3C_uPAR: BioMAP Diversity Plus: 3C Assay for Urokinase-type plasminogen activator receptor (uPAR) Biomarker Activity (AID 2282998; active = hit-call score of the fitted dose curve at least 0.9, where 1 is the maximum; inactive = score below 0.9). As to conditions: BioMAP 3C HUVEC, uPAR biomarker ELISA; actives raise or lower the signal. Put shortly:
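Readout: ELISA for surface uPAR. System: human umbilical vein endothelial primary cells, 24 h after chemical exposure. Analysis: bidirectional fit, DMSO baseline.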
Background: An ELISA detects its analyte on a solid surface through an enzyme-linked reagent.

Read-out in assay [5]: Monocyte Chemoattractant Protein-1 (MCP1), CCL2 (gene 6347)
Nature of the assay: BSK_4H_MCP1: BioMAP Diversity Plus: 4H Assay for Monocyte Chemoattractant Protein-1 (MCP1) Biomarker Activity (AID 2283018; active = hit-call score of the fitted dose curve at least 0.9, where 1 is the maximum; inactive = score below 0.9). To be noted: primary human endothelial cells (HUVEC); actives raise or lower the signal. Put shortly:
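HUVEC primary cells, 24 h post-dose, MCP-1 by ELISA. Gain or loss of signal fitted bidirectionally vs DMSO baseline. Cytotoxicity: SRB stain (0.1% after 10% TCA fixation), read 560 nm, parallel cultures.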

Read-out in assay [6]: Monokine induced gamma interferon (MIG), CXCL9 (gene 4283)
Nature of the assay: BSK_3C_MIG: BioMAP Diversity Plus: 3C Assay for Monokine induced gamma interferon (MIG) Biomarker Activity (AID 2283021; active = hit-call score of the fitted dose curve at least 0.9, where 1 is the maximum; inactive = score below 0.9;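 also: MIG protein level measured by immunoassay in the treated endothelial cultures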). To be noted: primary human endothelial cells (HUVEC); actives raise or lower the signal. Put shortly:
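HUVEC, 3C system; 24 h chemical exposure; MIG by ELISA; bidirectional fit vs DMSO baseline.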

Read-out in assay [7]: Urokinase-type plasminogen activator receptor (uPAR), PLAUR (gene 5329)
Description: BSK_4H_uPAR: BioMAP Diversity Plus: 4H Assay for Urokinase-type plasminogen activator receptor (uPAR) Biomarker Activity (AID 2283030; active = hit-call score of the fitted dose curve at least 0.9, where 1 is the maximum; inactive = score below 0.9). To be noted: primary human endothelial cells (HUVEC); actives raise or lower the signal. Put shortly: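 uPAR level read by ELISA on HUVEC cultures (BioMAP 4H) 24 h post-dosing, analyzed for gain or loss relative to DMSO. Parallel SRB staining assessed overt cytotoxicity.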

Read-out in assay [8]: Plasminogen activator inhibitor-1 (PAI1), SERPINE1 (gene 5054)
Description: BSK_BE3C_PAI1: BioMAP Diversity Plus: BE3C Assay for Plasminogen activator inhibitor-1 (PAI1) Biomarker Activity (AID 2283037; active = hit-call score of the fitted dose curve at least 0.9, where 1 is the maximum; inactive = score below 0.9). As to conditions: primary human bronchial epithelial cells; actives raise or lower the signal. In a few lines:
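ELISA read-out of PAI-1 from human bronchial epithelial primary cells, 24 h post-dosing; bidirectional curve fit vs DMSO baseline, gain or loss of signal scored.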

Read-out in assay [9]: Tissue plasminogen activator (tPA), PLAT (gene 5327)
Nature of the assay: BSK_BE3C_tPA: BioMAP Diversity Plus: BE3C Assay for Tissue plasminogen activator (tPA) Biomarker Activity (AID 2283041; active = hit-call score of the fitted dose curve at least 0.9, where 1 is the maximum; inactive = score below 0.9;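 also: tPA level quantified by ELISA one day after compound addition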). To be noted: primary human bronchial epithelial cells; actives raise or lower the signal. In a few lines: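 ELISA read-out of tPA on human primary bronchial epithelial cells, 24 h post-dosing; bidirectional fit vs DMSO negative control/baseline.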

Read-out in assay [10]: Thrombomodulin, THBD (gene 7056)
Description: BSK_CASM3C_Thrombomodulin: BioMAP Diversity Plus: CASM3C Assay for Thrombomodulin Biomarker Activity (AID 2283051; active = hit-call score of the fitted dose curve at least 0.9, where 1 is the maximum; inactive = score below 0.9;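 also: thrombomodulin protein level measured by ELISA 24 h after dosing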). As to conditions: primary human coronary artery smooth muscle cells; actives raise or lower the signal.

The target of assay [11] is Estrogen receptor beta (Homo sapiens) (UniProt Q92731). Description: OT_ER_ERbERb_0480: Odyssey Thera (OT) 8-hour HEK293T Protein-Complementation Assay for Estrogen Receptor-beta/-beta Homodimer (AID 2283357).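 Also: active means signal gain over DMSO baseline.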 Put shortly:
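ER-beta LBD homodimer PCA stably expressed in HEK293T; 8 h compound exposure, then formaldehyde fixation and Draq5 staining. Gain in nuclear/cytoplasmic fluorescence intensity versus DMSO vehicle, read on laser scanning cytometer.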

Assay [12] shares this target. Nature of the assay: OT_ER_ERbERb_1440: Odyssey Thera (OT) 24-hour HEK293T Protein-Complementation Assay for Estrogen Receptor-beta/-beta Homodimer (AID 2283380).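 Also: scored as signal increase over DMSO baseline for both agonists and antagonists.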 In a few lines: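 Fluorescence increase, nuclear for agonists or whole-cell for antagonists, relative to DMSO vehicle, quantified by laser scanning cytometer after fixation and Draq5 staining. Readout from 24 h treatment of HEK293T cells carrying complementation-paired ER beta LBD (aa 310-547).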

Assay [13] concerns the target Peroxisome proliferator-activated receptor gamma (Homo sapiens) (UniProt P37231). Description: OT_PPARg_PPARgSRC1_1440: Odyssey Thera (OT) 24-hour Protein-Complementation Assay for Peroxisome Proliferator-activated Receptor Gamma/ SRC-1 Co-activator (AID 2283388).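 Also: nuclear to cytoplasmic ratio of reconstituted Venus YFP fluorescence in fixed imaged cells.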 Put shortly: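 Readout is the 488 nm N/C fluorescence ratio from fixed, Draq5-stained HEK293T cells after 24 h compound exposure. Cells carried transiently transfected PPARg and SRC-1 fused to Venus fragments, transfected 48 h before treatment.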

A short description of assay [14]: ACEA_AR_agonist_AUC_viability: ACEA Biosciences xCELLigence Real-Time Cell Analysis on Androgen Receptor Agonism for Viability (AID 2283775).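 As to AC50: viability read 80 hours after compound addition.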 In a few lines: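 Viability endpoint from xCELLigence impedance in 22Rv1 prostate cells at 80 h. Eight-point series, 100 uM maximum final.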
Assay [15] can be described thus: ACEA_AR_antagonist_AUC_viability: ACEA Biosciences xCELLigence Real-Time Cell Analysis on Androgen Receptor Antagonism for Viability (AID 2283776).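 Also: 22Rv1 human prostate cancer cells growing on impedance electrode plates; hits lower the growth signal relative to DMSO meaning cytotoxicity.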 Put shortly: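 Impedance read-out (RT-CES): area under growth curve at 80 h post-dose, loss of signal scored vs DMSO baseline. 22Rv1 cells; 8-pt 1:4 series, top 100 uM final, ≤0.5% DMSO; biological duplicate.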
Assay [16] is described as follows: ATG_ERE_CIS: Attagene CIS-FACTORIAL HepG2 Assay for Estrogen Response Element (ERE) (AID 2282940; active = hit-call score of the fitted dose curve at least 0.9, where 1 is the maximum; inactive = score below 0.9). To be noted: HepG2 ERE cis-reporter, Attagene RNA transcript; actives raise or lower the signal. Put shortly:
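Measuring endogenous transcription factor output, the assay doses transfected HepG2 cells for 24 hours and quantifies reporter transcripts by fluorescent RT-PCR and capillary electrophoresis, with DMSO as baseline.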

Assay [17] deals with Bile acid receptor (Homo sapiens) (UniProt Q96RI1). Nature of the assay: ATG_FXR_TRANS: Attagene TRANS-FACTORIAL HepG2 Assay for Farnesoid X Receptor (FXR) (AID 2282979).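 Also: hits raise reporter mRNA above DMSO so AC50 marks FXR activation.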 As to conditions: HepG2 Attagene TRANS FXR-GAL4 reporter transcription. In a few lines: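 Reporter transcripts from transfected HepG2 cells were measured 24 h after dosing, using RT-PCR with capillary electrophoresis of 6-FAM-labelled fragments. The read-out reflects activity of exogenous FXR-Gal4 chimera on GAL4-UAS units, with induction relative to DMSO.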

Assay [18] in a line: CCTE_Harrill_HTTr_Viability_MCF7: CCTE's 6-hour Cell Viability Assessment for the High-Throughput Transcriptomics (HTTr) Platform, in MCF-7 cells cultured in DMEM + 10% fetal bovine serum, Harrill Lab (AID 2284010; active = hit-call score of the fitted dose curve at least 0.9, where 1 is the maximum; inactive = score below 0.9). Put shortly:
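PI exclusion, high-content imaging; 8-pt dilution series, 6 h exposure; bidirectional fit vs DMSO (neg. ctrl/baseline); gain of signal = loss of membrane integrity.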

The target of assay [19] is Retinoic acid receptor RXR-alpha (Homo sapiens) (UniProt P19793). Description: OT_NURR1_NURR1RXRa_0480: Odyssey Thera (OT) 8-hour HEK293T Protein Complementation Assay for Nurr1/retinoid X receptor (RXR) (AID 2283385). Put shortly:
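Read-out: fluorescence from protein-fragment complementation between Nurr1 and RXRα in human HEK293T cells, 8 h after dosing. DMSO served as negative control; increased signal counted as activity.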

Assay [20] shares this target. Nature of the assay: OT_NURR1_NURR1RXRa_1440: Odyssey Thera (OT) 24-hour HEK293T Protein Complementation Assay for Nurr1/retinoid X receptor (RXR) (AID 2283386). In a few lines:
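Fluorescence PCA read-out; HEK293T; 24 h post-dose; bait/prey fused to reporter fragments; gain-of-signal fit vs DMSO negative control.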

Chain of Peroxisome proliferator-activated receptor gamma (Homo sapiens) (P37231 whole entry, looked up, the tested form may be a part): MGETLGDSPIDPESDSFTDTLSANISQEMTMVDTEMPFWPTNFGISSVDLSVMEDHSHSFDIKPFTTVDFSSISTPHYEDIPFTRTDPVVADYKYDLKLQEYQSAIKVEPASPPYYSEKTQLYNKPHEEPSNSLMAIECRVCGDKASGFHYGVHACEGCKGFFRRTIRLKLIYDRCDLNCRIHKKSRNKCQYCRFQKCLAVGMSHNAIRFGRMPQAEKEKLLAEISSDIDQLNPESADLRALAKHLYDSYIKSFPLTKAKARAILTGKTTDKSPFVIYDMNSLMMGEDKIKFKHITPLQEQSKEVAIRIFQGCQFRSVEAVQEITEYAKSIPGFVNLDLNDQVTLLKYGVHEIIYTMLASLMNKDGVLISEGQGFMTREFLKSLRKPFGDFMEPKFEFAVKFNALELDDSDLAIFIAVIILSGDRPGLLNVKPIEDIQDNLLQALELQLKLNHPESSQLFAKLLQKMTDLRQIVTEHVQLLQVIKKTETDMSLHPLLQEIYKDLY
Chain of Steroid hormone receptor ERR1 (Homo sapiens) (P11474 whole entry, looked up, the tested form may be a part): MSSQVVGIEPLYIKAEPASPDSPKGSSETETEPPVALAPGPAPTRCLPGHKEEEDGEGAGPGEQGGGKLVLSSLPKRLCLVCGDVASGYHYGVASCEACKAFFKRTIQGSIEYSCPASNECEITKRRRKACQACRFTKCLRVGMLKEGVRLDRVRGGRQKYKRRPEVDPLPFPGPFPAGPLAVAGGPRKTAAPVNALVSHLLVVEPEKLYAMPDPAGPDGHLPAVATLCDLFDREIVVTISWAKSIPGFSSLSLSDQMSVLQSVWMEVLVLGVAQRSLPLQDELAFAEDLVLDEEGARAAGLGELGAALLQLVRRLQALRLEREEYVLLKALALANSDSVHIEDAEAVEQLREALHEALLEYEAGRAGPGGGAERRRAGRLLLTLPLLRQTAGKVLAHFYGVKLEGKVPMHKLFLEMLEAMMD
Chain of Estrogen-related receptor gamma (Homo sapiens) (P62508 whole entry, looked up, the tested form may be a part): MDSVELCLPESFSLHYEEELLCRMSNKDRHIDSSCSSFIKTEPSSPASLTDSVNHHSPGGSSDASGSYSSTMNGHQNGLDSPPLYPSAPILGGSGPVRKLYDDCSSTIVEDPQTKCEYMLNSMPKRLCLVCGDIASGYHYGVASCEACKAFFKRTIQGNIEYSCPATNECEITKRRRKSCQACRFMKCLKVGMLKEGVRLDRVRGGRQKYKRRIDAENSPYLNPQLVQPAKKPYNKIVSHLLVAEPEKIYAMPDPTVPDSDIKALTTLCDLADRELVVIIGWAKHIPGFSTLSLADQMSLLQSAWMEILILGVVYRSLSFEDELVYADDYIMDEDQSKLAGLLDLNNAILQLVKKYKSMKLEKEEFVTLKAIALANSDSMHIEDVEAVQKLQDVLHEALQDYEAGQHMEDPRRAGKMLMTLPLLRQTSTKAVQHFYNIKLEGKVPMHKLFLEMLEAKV
Chain of Retinoic acid receptor RXR-alpha (Homo sapiens) (P19793 whole entry, looked up, the tested form may be a part): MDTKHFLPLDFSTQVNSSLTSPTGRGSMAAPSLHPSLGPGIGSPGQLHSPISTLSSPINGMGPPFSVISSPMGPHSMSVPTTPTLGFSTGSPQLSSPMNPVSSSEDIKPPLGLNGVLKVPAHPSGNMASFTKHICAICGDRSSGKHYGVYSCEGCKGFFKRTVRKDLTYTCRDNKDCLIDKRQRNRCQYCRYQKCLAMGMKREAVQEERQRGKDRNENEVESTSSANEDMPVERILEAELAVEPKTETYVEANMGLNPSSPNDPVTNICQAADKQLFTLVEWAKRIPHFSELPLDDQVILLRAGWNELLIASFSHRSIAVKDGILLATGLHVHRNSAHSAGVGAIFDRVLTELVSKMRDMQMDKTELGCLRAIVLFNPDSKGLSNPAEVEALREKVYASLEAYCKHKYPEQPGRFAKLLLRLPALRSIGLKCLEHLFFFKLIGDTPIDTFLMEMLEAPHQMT
Chain of Estrogen receptor beta (Homo sapiens) (Q92731 whole entry, looked up, the tested form may be a part): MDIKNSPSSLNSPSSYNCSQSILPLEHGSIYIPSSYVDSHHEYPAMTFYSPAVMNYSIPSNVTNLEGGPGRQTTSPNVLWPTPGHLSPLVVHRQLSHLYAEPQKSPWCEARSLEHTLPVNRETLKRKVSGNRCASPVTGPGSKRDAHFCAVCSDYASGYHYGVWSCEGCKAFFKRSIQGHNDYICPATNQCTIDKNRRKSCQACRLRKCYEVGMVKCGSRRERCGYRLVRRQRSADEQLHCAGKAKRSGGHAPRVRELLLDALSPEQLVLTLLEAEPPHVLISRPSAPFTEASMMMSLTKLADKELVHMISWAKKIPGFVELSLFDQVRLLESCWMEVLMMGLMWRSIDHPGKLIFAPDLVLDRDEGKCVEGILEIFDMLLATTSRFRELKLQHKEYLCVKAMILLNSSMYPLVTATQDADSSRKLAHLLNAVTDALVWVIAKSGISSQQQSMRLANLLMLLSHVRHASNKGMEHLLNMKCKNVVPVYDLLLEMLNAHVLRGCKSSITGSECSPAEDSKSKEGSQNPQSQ
Chain of Bile acid receptor (Homo sapiens) (Q96RI1 whole entry, looked up, the tested form may be a part): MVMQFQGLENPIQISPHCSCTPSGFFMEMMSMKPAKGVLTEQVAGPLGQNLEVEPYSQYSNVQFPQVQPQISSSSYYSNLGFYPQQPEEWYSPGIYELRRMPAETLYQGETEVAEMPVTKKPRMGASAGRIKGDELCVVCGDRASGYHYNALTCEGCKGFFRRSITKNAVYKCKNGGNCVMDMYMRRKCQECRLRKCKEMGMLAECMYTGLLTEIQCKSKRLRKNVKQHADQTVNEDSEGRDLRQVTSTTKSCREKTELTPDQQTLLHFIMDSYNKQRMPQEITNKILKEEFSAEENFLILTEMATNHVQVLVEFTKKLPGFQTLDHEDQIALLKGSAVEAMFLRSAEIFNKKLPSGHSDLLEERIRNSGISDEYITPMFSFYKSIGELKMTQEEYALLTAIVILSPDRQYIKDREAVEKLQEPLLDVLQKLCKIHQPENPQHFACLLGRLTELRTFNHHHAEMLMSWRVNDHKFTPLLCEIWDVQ

For `C=CCc1ccc(OC(=O)Cc2ccccc2)c(OC)c1`, in assay [1], the result was inactive.
Consider `O=[N+]([O-])C=Cc1ccccc1`, for which the molecule was classed as inactive in [2], in [3], in [8], in assay [9] and in assay [1]. The AC50 is 5.53 µM (active) in assay [4]; 8.93 µM (active) in assay [5]; 11.4 µM (active) in assay [6]; 5.14 µM (active) in [7]; 20 µM (active) in assay [10].
In the case of `O=[N+]([O-])c1cc([N+](=O)[O-])c2ccccc2c1`, in assay [3], the molecule was called inactive.
`CCCCCCCCCCCCCCCC[N+](C)(C)C`: the molecule was called inactive in assay [11], in [12] and in assay [13]. Further, the AC50 is 5.58 µM (active) in [14] and 6.1 µM (active) in assay [15].
As for `ClC1=C(Cl)[C@]2(Cl)[C@@H]3[C@@H](Cl)[C@H](Cl)C[C@@H]3[C@@]1(Cl)C2(Cl)Cl`, the molecule was classed as inactive in assay [16], in assay [2], in assay [3], in assay [17] and in [1].
As for `CCCCCCC1CCOC1=O` (stereo not drawn), the molecule was called inactive in assay [2] and in assay [3].
`[Cl][Sb]([Cl])[Cl]`: in assay [18], the result was inactive.
Turning to `C[N+](C)=CCl`, in assay [16], the call was inactive.
As for `Nc1ccccc1`, the molecule was called inactive in [19], in assay [20], in assay [13], in assay [14], in assay [15] and in [1]. In assay [18], the outcome was inactive.
Take `SCc1ccco1`: the call in assay [16] and in assay [1] was inactive.
For the molecule `CCCCOP(=O)(O)OCCCC`, the result in assay [16] and in [17] was inactive. Besides, the AC50 in [1] is 20.3 µM (active).
As for `CC(C)c1ccc(O)cc1`, the result in assay [3], in [20], in assay [13], in assay [14] and in [15] was inactive. The AC50 in assay [11] was 57.9 µM (active); in assay [12], 50 µM (active).
In the case of `O=S(=O)(O)OOS(=O)(=O)O`, the molecule was called inactive in assay [11], in assay [12], in [19], in assay [13], in assay [14] and in assay [15]. Also, the outcome in assay [1] was inactive.
As to `CCOC(=O)COc1ccc(Cl)cc1Cl`, the molecule was classed as inactive in assay [19], in assay [20] and in assay [18].
As to `CCc1cccc(C)c1N(C(=O)CCl)[C@@H](C)COC`, the result in assay [11], in assay [12], in assay [19], in assay [13], in [14] and in assay [15] was inactive. In addition, the result in [18] was inactive.
As for `CC=Cc1ccc2c(c1)OCO2`, the molecule was classed as inactive in [1].
Consider `Nc1cc(Cl)cc(Cl)c1`, for which the molecule was called inactive in assay [11], in assay [12], in assay [19], in assay [20], in assay [13] and in assay [14]. Moreover, the outcome in assay [1] was inactive.
With `CN1C(=O)CCS(=O)(=O)C1c1ccc(Cl)cc1` (stereo not drawn), the outcome in assay [18] was inactive.
On to `CCC(=O)c1ccc(Cl)cc1`, for which the result in assay [11], in assay [12], in assay [19], in assay [20], in assay [13] and in assay [14] was inactive. For the same molecule, the outcome in [1] was inactive.

A word on the AC50: it is the concentration at which the activity in the assay is half-maximal.

Values taken from PubChem BioAssay (EPA / NIEHS).
